Assay results: PubChem BioAssay AID1347075 (National Center for Advancing Translational Sciences (NCATS), 2019)
In all, about 400,000 compounds went through this assay and about 5,500 (1.4%) were called active. About 9% were inconclusive and are not listed. The entries come from a sample that favours actives as a whole. Values without a mark were called inactive. Calls follow the shape of the dose curve; as a rule, active = well fitted cell-killing curve with a large enough effect; inconclusive = small, poorly fitted or top-dose-only effect, or effect the other way; inactive = flat fitted curve, though single readings scatter.

Assay: qHTS assay for MDR1-selective chemotherapeutics: Primary screen using the parental adenocarcinoma cell KB-3-1; also: nearly all actives have a fitted effect of over 60% in size
Conditions: KB-3-1 viability, CellTiter-Glo ATP luminescence, 72 h; series mostly up to 46.1 µM; activity change, negative = cytotoxic: at the top concentration
Method in brief: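 Cells are dispensed, compounds pinned in, plates held at 37 °C for 72 h, then CellTiter-Glo is added and luminescence read after 10 minutes. Cell line: parental KB-3-1 in phenol-red-free DMEM, 10% FBS.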
% is scaled to controls: 0 for no effect and ±100 for the full control effect; potency is read from the fitted curve at half-maximal effect.

Going from `CCOC(=O)c1ccccc1NC(=O)CCc1c(C)nc2c(c1C)c(=O)n(C)c(=O)n2C` to `Cn1c(=O)c2c(ncn2CCc2ccccc2)n(C)c1=O`, the “activity change, negative = cytotoxic” value falls from 2.75% to 0.55%.

Compared with `Cc1nn(CC(=O)O)c(=O)c2cc3cc(F)ccc3n12`, `O=C(NCCCO)C(=O)Nc1c2c(nn1-c1ccc(F)cc1)CSC2` is higher in “activity change, negative = cytotoxic” value: -16.2% for the first, 3.4% for the second.

Going from `COc1cc(NC(=O)CCn2nc(C)cc2C)cc(OC)c1OC` to `COc1cc(C(=O)N(Cc2ccc(C(C)C)cc2)C2CCS(=O)(=O)C2)cc(OC)c1OC` (stereo not given), the “activity change, negative = cytotoxic” value falls from 14.8% to -5.08%.

Going from `OC(CBr)CN1CCCCC1` (stereo not given) to `CCOC(=O)C1CCCN(C(=O)c2ccc(-n3ccc4ccccc43)s2)C1` (stereo not given), the “activity change, negative = cytotoxic” value falls from 25.7% to 4.41%.

`CC1(C(=O)O)CCN1C(=O)/C=C/c1ccccc1` (stereo not given) and `CC1(C(=O)NS(=O)(=O)c2ccccc2)CCN1C(=O)C/C=C/c1ccccc1` (stereo not given) are the same in “activity change, negative = cytotoxic” value: 0% for the first, 0% for the second.

First: CC(=O)c1c(C)oc2ccc(NS(=O)(=O)c3ccccc3)cc12
Second: CC(=O)c1c(C)oc2ccc(NS(=O)(=O)c3ccc(C(=O)O)cc3)cc12
The “activity change, negative = cytotoxic” value of the first is lower: -0.879% for the first, 19.3% for the second.

First: COc1ccc(NC(=S)SC)cc1OC
Second: COc1ccc(S(=O)(=O)Nc2cc(C)on2)cc1NC(C)=O
The “activity change, negative = cytotoxic” value of the first is lower: -0.174% for the first, 0.0056% for the second.

Going from `Cc1ccc(N(C)C(=O)C2CCN(S(=O)(=O)c3ccc4c(c3)CCCN4C(=O)C3CCC3)CC2)cc1` to `COc1cccc(C(=O)NCc2ccc3c(c2)CCN3C(=O)c2ccncc2)c1`, the “activity change, negative = cytotoxic” value falls from 17.9% to 4.3%.

Going from `CCOc1ccc(CNCc2c(C(=O)O)c(C)n(Cc3cccc(OC)c3)c2C)cc1OC` to `COc1cccc(OC)c1C(=O)N1CCN(Cc2ccccc2F)CC1`, the “activity change, negative = cytotoxic” value falls from 4.24% to -19.9%.

First: OCCNc1ncnc2oc(-c3ccco3)c(-c3ccco3)c12
Second: S=c1[nH]nc(-c2ccco2)n1/N=C/c1ccc(Br)s1
The “activity change, negative = cytotoxic” value of the first is lower: -17.6% for the first, -2.84% for the second.

Going from `Cn1c(=O)c2c(SCC(=O)N3CCc4ccccc43)nc(-c3ccc(Cl)cc3)nc2n(C)c1=O` to `Cn1c(=O)c2c(nc(NCCc3ccccc3)n2Cc2ccccc2Br)n(C)c1=O`, the “activity change, negative = cytotoxic” value falls from -2.78% to -14.2%.

Compared with `O=C(COc1ccccc1F)Nc1ccc(C(=O)OCc2cc(=O)n3nc(C4CC4)sc3n2)cc1`, `CC(=O)Nc1ccc(NC(=O)CCCc2nc(-c3ccc(C(C)(C)C)cc3)no2)cc1` is lower in “activity change, negative = cytotoxic” value: 1.59% for the first, -10.4% for the second.

Going from `Brc1cccc[n+]1Cc1cccc(C[n+]2ccccc2Br)c1` to `CN(C)Cc1cn(-c2ccccc2)nc1-c1ccccc1`, the “activity change, negative = cytotoxic” value rises from -4.59% to 13.6%.

First: COc1ccccc1/C=C/C=N/n1c(-c2ccc(Cl)cc2Cl)n[nH]c1=S
Second: OC(Cc1ccc2ccccc2n1)c1ccc(Cl)c(Cl)c1 (stereo not given)
The “activity change, negative = cytotoxic” value of the first is higher: 4.22% for the first, 0% for the second.

First: COCCn1c(SCC(=O)c2cc(C)ccc2C)nc2cc(C(=O)NC3CCCC3)ccc2c1=O
Second: COCCn1cnc2c1c(=O)n(Cc1ccc(Br)cc1)c(=O)n2Cc1ccccc1
The “activity change, negative = cytotoxic” value of the first is higher: 9.54% for the first, 6.16% for the second.

Compared with `CCOc1ccc(-c2n[nH]c3c2C(c2ccccc2OC)N(c2ccc(Br)cc2)C3=O)cc1` (stereo not given), `COc1ccc2cc(C3=CC(=O)C[C@H](c4ccc5c(c4)OCO5)C3)ccc2c1` is lower in “activity change, negative = cytotoxic” value: 3.38% for the first, 3.24% for the second.

First: COc1ccccc1CN1CCN(Cc2cc(OC)c(OC)cc2OC)CC1
Second: COc1ccccc1CCNS(=O)(=O)c1cn(C)nc1C
The “activity change, negative = cytotoxic” value of the first is lower: -27.7% for the first, -4.69% for the second.

Compared with `CCCN(CCC)C(=O)C(Cc1ccccc1)NS(=O)(=O)c1ccc2c(c1)c(=O)n(C)c(=O)n2C` (stereo not given), `Cc1cn(C)c(CC(=O)NCc2ccccc2)c1C(=O)O` is lower in “activity change, negative = cytotoxic” value: 1% for the first, 0.565% for the second.

Going from `N#C/C(=C\c1cccc(F)c1)c1nc(-c2cc3c(ccc4ccccc43)oc2=O)cs1` to `CCSc1ncc(Cl)c(C(=O)Nc2c(C(=O)c3ccccc3)oc3ccccc23)n1`, the “activity change, negative = cytotoxic” value falls from 9.73% to 1.5%.

Going from `N#Cc1ccc(OC2=NS(=O)(=O)c3ccccc32)cc1` to `O=S(=O)(c1ccc(Br)cc1)c1nnn2c1nc(N1CCOCC1)c1sccc12`, the “activity change, negative = cytotoxic” value falls from -6.03% to -10.3%.

For `O=C1C=C(c2cc(C(F)(F)F)cc(C(F)(F)F)c2)C[C@@H](c2ccc3c(c2)OCO3)C1`, the “activity change, negative = cytotoxic” value was -26.9%.

With `CC1(C)CCSC(/C=C/c2ccccc2)=N1` the Potency was 14.6 µM (active).
In the case of `COc1ccc(S(=O)(=O)Nc2ccc3oc(C)c(C(C)=O)c3c2)cc1`, the Potency is reported as 3.26 µM (active).
In the case of `COc1ccc(NS(=O)(=O)c2ccc(NC(C)=O)cc2)cc1OC`, the Potency is reported as 14.6 µM (active).
In the case of `Cc1cc(-c2n[nH]c(=S)n2/N=C/C(Br)=C/c2ccccc2)n[nH]1`, the Potency is reported as 5.8 µM (active).
In the case of `CN(C)CCCn1c(N)c(C#N)c2nc(C#N)c(C#N)nc21`, the Potency is reported as 23.1 µM (active).
For `CCCc1c(-c2ccccc2F)ncn1Cc1ccccc1OC`, the Potency was 20.6 µM (active).
In the case of `CCCCc1c(-c2ccc(Br)cc2)ncn1CCc1ccccc1OC`, the Potency is reported as 16.4 µM (active).
In the case of `CCCCCc1c(Cc2ccccc2)ncn1CCc1ccccc1OC`, the Potency is reported as 16.4 µM (active).
For `O=C1C=C(c2ccnc3cc(Cl)ccc23)C[C@@H](c2ccc3c(c2)OCO3)C1`, the Potency was 23.1 µM (active).
